Experimental data published in PubChem BioAssay (NCI).
“And” between values parts separate entries of the source, which are not always exact repeats. Equal values may be shown once. About 83,000 compounds went through this panel and 20% of them were active in at least one assay; those are over-represented in the sample as a whole.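 The endpoint reported here, percent growth, reads 100 for growth as untreated, 0 for no net growth and -100 for all cells dead.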 Unmarked numbers belong to inactive results. The source made the active and inactive calls. The calls were made as follows: active = growth percent below 10; inactive = the rest. Starred links: 1 amine or outer side, 2 acyl side, 3 side chain; linkers in the order of their positions; H or OH if unused. Positions of bridges follow the written chain, without caps; N, C: chain ends. Non-standard residues stand in square brackets, D forms with d. Residues, ends and D or L forms follow the SMILES beside them. Chains are numbered I, II in the order given. Actinocin(9to1) = Cc1c2oc3c(C)ccc(C(=O)[*:1])c3nc-2c(C(=O)[*:2])c(N)c1=O; aThr = C[C@H](O)[C@H](N)C(=O)O; NMeV = CN[C@H](C(=O)O)C(C)C; Sar = CNCC(=O)O

Experiments:
Experiment in all cases: NCI-60 one-dose screen, 48 h (100 = growth as untreated, 0 = no growth, -100 = all killed)
EKVX NSCLC = tested on: EKVX NSCLC
SN12C renal = tested on: SN12C renal
UO-31 renal = tested on: UO-31 renal
TK-10 renal = tested on: TK-10 renal
ACHN renal = tested on: ACHN renal
CAKI-1 renal = tested on: CAKI-1 renal
A498 renal = tested on: A498 renal
CCRF-CEM leukemia = tested on: CCRF-CEM leukemia
MOLT-4 leukemia = tested on: MOLT-4 leukemia
SR leukemia = tested on: SR leukemia
OVCAR-5 ovarian = tested on: OVCAR-5 ovarian
OVCAR-4 ovarian = tested on: OVCAR-4 ovarian
SK-OV-3 ovarian = tested on: SK-OV-3 ovarian
IGROV1 ovarian = tested on: IGROV1 ovarian
OVCAR-3 ovarian = tested on: OVCAR-3 ovarian
HS 578T breast = tested on: HS 578T breast
NCI/ADR-RES ovarian = tested on: NCI/ADR-RES ovarian
T-47D breast = tested on: T-47D breast
BT-549 breast = tested on: BT-549 breast
OVCAR-8 ovarian = tested on: OVCAR-8 ovarian

Cc1c2oc3c(C)ccc(C(=O)N[C@@H]4C(=O)N[C@H](C(C)C)C(=O)N5CCC[C@H]5C(=O)N(C)CC(=O)N(C)[C@@H](C(C)C)C(=O)O[C@H]4C)c3nc-2c(C(=O)N[C@@H]2C(=O)N[C@H](C(C)C)C(=O)N3CCC[C@H]3C(=O)N(C)CC(=O)N(C)[C@@H](C(C)C)C(=O)O[C@H]2C)c(N)c1=O (I: [aThr][dV]P[Sar][NMeV] / II: [aThr][dV]P[Sar][NMeV]; ester I:1-I:C, II:1-II:C; linker I:N-II:N via Actinocin(9to1))
growth (EKVX NSCLC; 0.0025 µM): 54% | growth (EKVX NSCLC; 10 µM): -11% (active) | growth (SN12C renal; 0.0025 µM): 46.6% | growth (SN12C renal; 10 µM): 14.9% | growth (UO-31 renal; 0.0025 µM): 99.4% | growth (UO-31 renal; 10 µM): -12.6% (active) | growth (TK-10 renal; 0.0025 µM): 87.7% | growth (TK-10 renal; 10 µM): 9.15% (active) | growth (ACHN renal; 0.0025 µM): 62% | growth (ACHN renal; 10 µM): 3.24% (active) | growth (CAKI-1 renal; 0.0025 µM): 92.2% | growth (CAKI-1 renal; 10 µM): -13.7% (active) | growth (A498 renal; 0.0025 µM): 32.4% | growth (CCRF-CEM leukemia; 0.0025 µM): 42.3% | growth (CCRF-CEM leukemia; 10 µM): 0.799% (active) | growth (MOLT-4 leukemia; 0.0025 µM): 23% | growth (MOLT-4 leukemia; 10 µM): -7.29% (active) | growth (SR leukemia; 0.0025 µM): 14.8% | growth (SR leukemia; 10 µM): 3.04% (active) | growth (OVCAR-5 ovarian; 0.0025 µM): 50.9% | growth (OVCAR-5 ovarian; 10 µM): -66.1% (active) | growth (OVCAR-4 ovarian; 0.0025 µM): 50.3% | growth (OVCAR-4 ovarian; 10 µM): -8.21% (active) | growth (SK-OV-3 ovarian; 0.0025 µM): 92.8% | growth (SK-OV-3 ovarian; 10 µM): 14.8% | growth (IGROV1 ovarian; 0.0025 µM): 35.5% | growth (IGROV1 ovarian; 10 µM): -27.7% (active) | growth (OVCAR-3 ovarian; 0.0025 µM): 70% | growth (OVCAR-3 ovarian; 10 µM): 5.84% (active) | growth (HS 578T breast; 0.0025 µM): -10.9% (active) | growth (NCI/ADR-RES ovarian; 0.0025 µM): 96.7% | growth (NCI/ADR-RES ovarian; 10 µM): -39.5% (active) | growth (T-47D breast; 0.0025 µM): 53.6% | growth (T-47D breast; 10 µM): -13.8% (active) | growth (BT-549 breast; 0.0025 µM): 27.5% | growth (BT-549 breast; 10 µM): -45.4% (active)

N#C/C(=C1C=C/C(=N\O)C(Cl)=C\1)c1ccccc1
growth (SN12C renal; 10 µM): 34.8% | growth (UO-31 renal; 10 µM): 34% | growth (TK-10 renal; 10 µM): 53.1% | growth (ACHN renal; 10 µM): 25.7% | growth (CAKI-1 renal; 10 µM): 5.29% (active) | growth (A498 renal; 10 µM): 86.5% | growth (MOLT-4 leukemia; 10 µM): 33.6% | growth (OVCAR-8 ovarian; 10 µM): 43.2% | growth (OVCAR-5 ovarian; 10 µM): 64% | growth (OVCAR-4 ovarian; 10 µM): 57% | growth (SK-OV-3 ovarian; 10 µM): 37.5% | growth (IGROV1 ovarian; 10 µM): 53% | growth (OVCAR-3 ovarian; 10 µM): 39.6% | growth (HS 578T breast; 10 µM): 56.2% | growth (NCI/ADR-RES ovarian; 10 µM): 34% | growth (T-47D breast; 10 µM): 43.3% | growth (BT-549 breast; 10 µM): 110%

Nc1ccc2cc(Br)c3ccccc3c2c1
growth (EKVX NSCLC; 10 µM): 31.3% | growth (SN12C renal; 10 µM): 63.8% | growth (UO-31 renal; 10 µM): 42.9% | growth (TK-10 renal; 10 µM): 85.8% | growth (ACHN renal; 10 µM): 66% | growth (CAKI-1 renal; 10 µM): 20.1% | growth (A498 renal; 10 µM): 77.5% | growth (CCRF-CEM leukemia; 10 µM): 37.8% | growth (MOLT-4 leukemia; 10 µM): 28.2% | growth (SR leukemia; 10 µM): 57.5% | growth (OVCAR-8 ovarian; 10 µM): 84.8% | growth (OVCAR-5 ovarian; 10 µM): 79.9% | growth (OVCAR-4 ovarian; 10 µM): 56.7% | growth (SK-OV-3 ovarian; 10 µM): 81.1% | growth (IGROV1 ovarian; 10 µM): 82.2% | growth (OVCAR-3 ovarian; 10 µM): 74.6% | growth (NCI/ADR-RES ovarian; 10 µM): 67.2% | growth (T-47D breast; 10 µM): 28.8% | growth (BT-549 breast; 10 µM): 68.9%

COc1ccc2c(C)cc(N/N=C/c3sccc3C)nc2c1
growth (TK-10 renal; 100 µM): -82.7% (active) and -100% (active)

BrC/C=C/C[P+](c1ccccc1)(c1ccccc1)c1ccccc1
growth (EKVX NSCLC; 10 µM): 70.2% | growth (SN12C renal; 10 µM): 64.4% | growth (UO-31 renal; 10 µM): 66.2% | growth (TK-10 renal; 10 µM): 48.7% | growth (ACHN renal; 10 µM): 43.4% | growth (CAKI-1 renal; 10 µM): 103% | growth (A498 renal; 10 µM): 72.9% | growth (CCRF-CEM leukemia; 10 µM): 37.9% | growth (MOLT-4 leukemia; 10 µM): 79.7% | growth (OVCAR-8 ovarian; 10 µM): 28.3% | growth (OVCAR-5 ovarian; 10 µM): 85.2% | growth (OVCAR-4 ovarian; 10 µM): 98.8% | growth (SK-OV-3 ovarian; 10 µM): 95.5% | growth (IGROV1 ovarian; 10 µM): 83.8% | growth (OVCAR-3 ovarian; 10 µM): 32.4% | growth (HS 578T breast; 10 µM): 92.4% | growth (NCI/ADR-RES ovarian; 10 µM): 96.7% | growth (T-47D breast; 10 µM): 10.7% | growth (BT-549 breast; 10 µM): 57.1%

Cc1cnc(/C=N\NC(N)=S)c2cccc(N)c12
growth (EKVX NSCLC; 10 µM): 29.5% | growth (SN12C renal; 10 µM): -12.9% (active) | growth (UO-31 renal; 10 µM): 1.67% (active) | growth (TK-10 renal; 10 µM): 19.6% | growth (ACHN renal; 10 µM): 10.2% | growth (CAKI-1 renal; 10 µM): 2.66% (active) | growth (A498 renal; 10 µM): 12.4% | growth (CCRF-CEM leukemia; 10 µM): -28.1% (active) | growth (MOLT-4 leukemia; 10 µM): -13.8% (active) | growth (SR leukemia; 10 µM): -16.3% (active) | growth (OVCAR-8 ovarian; 10 µM): 17.7% | growth (OVCAR-5 ovarian; 10 µM): 34.9% | growth (OVCAR-4 ovarian; 10 µM): 31.9% | growth (SK-OV-3 ovarian; 10 µM): 22.9% | growth (OVCAR-3 ovarian; 10 µM): 0.342% (active) | growth (HS 578T breast; 10 µM): 69.1% | growth (NCI/ADR-RES ovarian; 10 µM): 10.9% | growth (T-47D breast; 10 µM): 9.76% (active)

O=c1[nH]cc(F)c(=O)[nH]1
growth (EKVX NSCLC; 10 µM): 74.3% and 82.4% | growth (EKVX NSCLC; 25 µM): 58.4% | growth (EKVX NSCLC; 50 µM): 62.8% | growth (SN12C renal; 10 µM): 57% and 73% | growth (SN12C renal; 25 µM): 54% | growth (SN12C renal; 50 µM): 46.3% | growth (UO-31 renal; 10 µM): 29.3% and 41.7% | growth (UO-31 renal; 25 µM): 41.3% | growth (UO-31 renal; 50 µM): 38.2% | growth (TK-10 renal; 10 µM): 71.2% | growth (TK-10 renal; 25 µM): 66.9% | growth (ACHN renal; 10 µM): 39.8% and 60.1% | growth (ACHN renal; 25 µM): 39.3% | growth (ACHN renal; 50 µM): 36.9% | growth (CAKI-1 renal; 10 µM): 28.5% and 63.3% | growth (CAKI-1 renal; 25 µM): 39.4% | growth (CAKI-1 renal; 50 µM): 43.2% | growth (A498 renal; 10 µM): 40.1% | growth (A498 renal; 25 µM): -16.3% (active) | growth (A498 renal; 50 µM): 52.6% | growth (CCRF-CEM leukemia; 10 µM): 56.3% and 65.9% | growth (CCRF-CEM leukemia; 25 µM): 57.1% | growth (CCRF-CEM leukemia; 50 µM): 50% | growth (MOLT-4 leukemia; 10 µM): 57.5% and 74.9% | growth (MOLT-4 leukemia; 25 µM): 43.1% | growth (MOLT-4 leukemia; 50 µM): 37.6% | growth (SR leukemia; 10 µM): 27.6% and 37.4% | growth (SR leukemia; 25 µM): 24.8% | growth (SR leukemia; 50 µM): 31.6% | growth (OVCAR-8 ovarian; 10 µM): 53.1% | growth (OVCAR-8 ovarian; 50 µM): 46.7% | growth (OVCAR-5 ovarian; 10 µM): 82.1% and 70.7% | growth (OVCAR-5 ovarian; 25 µM): 44.3% | growth (OVCAR-5 ovarian; 50 µM): 73% | growth (OVCAR-4 ovarian; 10 µM): 72.6% and 107% | growth (OVCAR-4 ovarian; 25 µM): 59.4% | growth (OVCAR-4 ovarian; 50 µM): 68.5% | growth (SK-OV-3 ovarian; 10 µM): 70% and 74.7% | growth (SK-OV-3 ovarian; 25 µM): 77.5% | growth (IGROV1 ovarian; 10 µM): 54.3% and 44.1% | growth (IGROV1 ovarian; 25 µM): 51.2% | growth (IGROV1 ovarian; 50 µM): 46.2% | growth (OVCAR-3 ovarian; 10 µM): 52.5% and 72.2% | growth (OVCAR-3 ovarian; 25 µM): 47.4% | growth (OVCAR-3 ovarian; 50 µM): 31% | growth (HS 578T breast; 10 µM): 99% | growth (HS 578T breast; 25 µM): -10.8% (active) | growth (HS 578T breast; 50 µM): 58.8% | growth (NCI/ADR-RES ovarian; 10 µM): 67.2% and 63.5% | growth (NCI/ADR-RES ovarian; 25 µM): 47.6% | growth (NCI/ADR-RES ovarian; 50 µM): 56.5% | growth (T-47D breast; 10 µM): 64.4% and 52.8% | growth (T-47D breast; 25 µM): 56.7% | growth (BT-549 breast; 10 µM): 57.2% and 54.6% | growth (BT-549 breast; 25 µM): 37.8% | growth (BT-549 breast; 50 µM): 60.6%
